This is an account of results in article PMC7862700, “An all-to-all approach to the identification of sequence-specific readers for epigenetic DNA modifications on cytosine”.

Assay in all cases: DAPPL (digital affinity profiling via proximity ligation, sequencing); 10 mM Tris-HCl pH 7.5, 50 mM NaCl, 1 mM DTT, 4% glycerol, room temperature, 30 min; GST-TFs on glutathione beads, 16-mer random dsDNA library, 0.1% formaldehyde crosslink after washing; high values mean tight binding
Common to all, as to conditions: protein: recombinant; tags: N-terminal GST; dsDNA, one strand shown

In assay [1] the target is T1, FLI1 (Homo sapiens, UniProt Q01543 1-452).
T1 sequence: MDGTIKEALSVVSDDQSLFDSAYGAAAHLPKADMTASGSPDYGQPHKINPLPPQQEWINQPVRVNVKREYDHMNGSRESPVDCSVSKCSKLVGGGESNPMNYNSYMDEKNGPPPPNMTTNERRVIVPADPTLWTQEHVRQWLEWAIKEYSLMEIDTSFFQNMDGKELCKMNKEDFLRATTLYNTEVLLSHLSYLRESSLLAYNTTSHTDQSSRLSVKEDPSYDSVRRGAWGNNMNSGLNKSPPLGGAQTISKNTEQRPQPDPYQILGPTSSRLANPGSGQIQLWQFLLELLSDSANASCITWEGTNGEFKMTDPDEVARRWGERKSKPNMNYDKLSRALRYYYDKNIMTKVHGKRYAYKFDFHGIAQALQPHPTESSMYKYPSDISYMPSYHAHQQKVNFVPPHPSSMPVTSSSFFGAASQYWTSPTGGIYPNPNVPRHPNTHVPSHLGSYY
The procedure, abridged:
(§1)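 Each value of binding signal is a hexamer's read frequency for a factor divided by the same hexamer's frequency in the tag-only sample. Barcoded, bead-captured GST fusions of human transcription factors made in yeast were pooled with that sample and incubated with 200 nmole of a random double-stranded 16-mer DNA library in Tris/NaCl/DTT/glycerol buffer at room temperature for 30 min. Washing, 0.1% formaldehyde crosslinking, proximity ligation, PCR and Illumina NextSeq500 sequencing followed.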

Assay [2] deals with T2, ELK1 (Homo sapiens, UniProt P19419 1-428).
T2 sequence: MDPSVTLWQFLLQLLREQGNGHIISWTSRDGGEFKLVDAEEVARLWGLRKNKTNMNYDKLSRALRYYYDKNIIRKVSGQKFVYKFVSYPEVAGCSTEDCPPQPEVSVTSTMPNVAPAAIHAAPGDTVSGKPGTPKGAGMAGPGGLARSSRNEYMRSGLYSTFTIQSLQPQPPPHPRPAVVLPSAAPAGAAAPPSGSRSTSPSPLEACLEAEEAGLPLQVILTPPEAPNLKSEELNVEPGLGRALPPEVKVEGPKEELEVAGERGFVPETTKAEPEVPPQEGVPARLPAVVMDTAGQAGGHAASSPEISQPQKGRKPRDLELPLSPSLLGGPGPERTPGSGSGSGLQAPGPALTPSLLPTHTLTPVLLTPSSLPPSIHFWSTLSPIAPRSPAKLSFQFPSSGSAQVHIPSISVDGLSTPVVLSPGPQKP
The procedure, abridged:
as §1

Assay [3] concerns the target T3, GABPA (Homo sapiens, UniProt Q06546 1-454).
T3 sequence: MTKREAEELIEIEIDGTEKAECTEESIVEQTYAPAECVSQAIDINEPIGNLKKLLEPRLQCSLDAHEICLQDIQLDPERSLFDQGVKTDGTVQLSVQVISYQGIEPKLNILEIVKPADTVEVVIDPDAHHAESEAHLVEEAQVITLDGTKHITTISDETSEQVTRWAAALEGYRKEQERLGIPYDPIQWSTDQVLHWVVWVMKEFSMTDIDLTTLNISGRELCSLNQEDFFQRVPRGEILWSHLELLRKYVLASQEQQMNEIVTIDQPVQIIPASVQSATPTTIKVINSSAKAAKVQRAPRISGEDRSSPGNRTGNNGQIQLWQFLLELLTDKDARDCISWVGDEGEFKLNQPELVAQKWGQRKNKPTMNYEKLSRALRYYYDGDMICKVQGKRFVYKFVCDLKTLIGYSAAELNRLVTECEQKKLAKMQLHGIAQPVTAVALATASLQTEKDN
The procedure, abridged:
as §1

Assay [4] deals with T4, ERG (Homo sapiens, UniProt P11308 1-479).
T4 sequence: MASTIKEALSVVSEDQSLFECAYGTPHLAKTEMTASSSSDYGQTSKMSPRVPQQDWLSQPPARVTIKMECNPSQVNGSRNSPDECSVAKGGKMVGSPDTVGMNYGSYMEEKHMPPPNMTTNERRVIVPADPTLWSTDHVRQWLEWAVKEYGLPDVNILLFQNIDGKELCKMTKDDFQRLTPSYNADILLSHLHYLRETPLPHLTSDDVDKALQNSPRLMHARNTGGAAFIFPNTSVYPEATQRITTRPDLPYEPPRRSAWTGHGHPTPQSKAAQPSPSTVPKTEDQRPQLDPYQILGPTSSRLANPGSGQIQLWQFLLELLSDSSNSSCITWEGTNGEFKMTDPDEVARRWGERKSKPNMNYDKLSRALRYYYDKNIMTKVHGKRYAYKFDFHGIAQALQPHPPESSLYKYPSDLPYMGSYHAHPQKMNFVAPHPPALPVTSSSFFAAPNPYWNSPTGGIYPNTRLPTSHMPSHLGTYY
The procedure, abridged:
as §1

In assay [5] the target is ELF1 (Homo sapiens, UniProt P32519 1-619). The procedure, abridged: as §1
Chain of ELF1 (P32519 whole entry): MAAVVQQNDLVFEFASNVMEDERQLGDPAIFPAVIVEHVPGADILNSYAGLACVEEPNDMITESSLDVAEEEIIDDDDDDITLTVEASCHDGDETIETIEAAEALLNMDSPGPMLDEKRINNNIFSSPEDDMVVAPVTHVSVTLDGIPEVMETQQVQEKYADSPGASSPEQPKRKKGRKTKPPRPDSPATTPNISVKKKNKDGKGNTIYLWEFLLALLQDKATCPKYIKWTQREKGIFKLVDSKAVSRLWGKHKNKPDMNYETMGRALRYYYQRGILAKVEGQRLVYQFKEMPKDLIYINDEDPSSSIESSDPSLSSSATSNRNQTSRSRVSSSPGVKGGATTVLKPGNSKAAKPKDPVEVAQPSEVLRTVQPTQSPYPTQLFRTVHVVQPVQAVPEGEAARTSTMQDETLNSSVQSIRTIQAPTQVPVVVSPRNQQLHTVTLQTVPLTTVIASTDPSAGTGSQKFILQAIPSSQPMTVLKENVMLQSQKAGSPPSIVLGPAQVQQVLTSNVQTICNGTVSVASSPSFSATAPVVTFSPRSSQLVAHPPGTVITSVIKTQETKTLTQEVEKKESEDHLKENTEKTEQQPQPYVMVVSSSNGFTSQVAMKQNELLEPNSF
Assay [6] addresses T5, EHF (Homo sapiens, UniProt Q9NZC4 1-300).
T5 sequence: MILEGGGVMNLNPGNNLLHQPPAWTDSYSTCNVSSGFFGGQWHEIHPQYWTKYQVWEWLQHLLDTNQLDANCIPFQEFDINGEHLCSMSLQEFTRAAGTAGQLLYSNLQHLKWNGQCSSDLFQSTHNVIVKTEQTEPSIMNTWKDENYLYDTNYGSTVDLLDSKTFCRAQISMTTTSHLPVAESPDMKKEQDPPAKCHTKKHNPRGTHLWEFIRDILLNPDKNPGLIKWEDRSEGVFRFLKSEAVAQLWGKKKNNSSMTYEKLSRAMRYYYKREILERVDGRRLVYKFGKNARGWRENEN
The procedure, abridged:
as §1

Assay [7] addresses SPI1 (Homo sapiens, UniProt P17947 1-270). The procedure, abridged: as §1
The target in assay [8] is SPIB (Homo sapiens, UniProt Q01892 1-262). The procedure, abridged: as §1
Chain of SPIB (Q01892 whole entry): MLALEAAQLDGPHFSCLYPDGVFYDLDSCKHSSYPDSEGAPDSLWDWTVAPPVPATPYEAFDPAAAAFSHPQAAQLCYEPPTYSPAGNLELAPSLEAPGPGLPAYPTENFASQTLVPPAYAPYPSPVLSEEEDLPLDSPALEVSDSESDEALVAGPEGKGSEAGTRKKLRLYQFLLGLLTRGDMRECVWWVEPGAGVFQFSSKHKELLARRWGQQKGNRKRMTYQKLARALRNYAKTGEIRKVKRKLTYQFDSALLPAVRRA
Assay [9] deals with T6, ELK3 (Homo sapiens, UniProt P41970 1-407).
T6 sequence: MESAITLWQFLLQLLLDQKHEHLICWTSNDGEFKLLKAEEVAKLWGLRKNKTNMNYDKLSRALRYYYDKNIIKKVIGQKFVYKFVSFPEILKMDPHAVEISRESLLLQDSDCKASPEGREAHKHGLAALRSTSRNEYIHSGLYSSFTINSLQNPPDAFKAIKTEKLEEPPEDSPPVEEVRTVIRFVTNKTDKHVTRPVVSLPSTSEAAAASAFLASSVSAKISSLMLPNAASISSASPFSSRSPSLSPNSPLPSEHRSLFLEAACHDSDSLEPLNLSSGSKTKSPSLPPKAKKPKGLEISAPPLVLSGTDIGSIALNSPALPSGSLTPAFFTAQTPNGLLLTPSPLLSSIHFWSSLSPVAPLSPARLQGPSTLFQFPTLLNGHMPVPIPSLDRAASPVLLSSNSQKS
The procedure, abridged:
as §1

Assay [10] deals with T7, FEV (Homo sapiens, UniProt Q99581 1-238).
T7 sequence: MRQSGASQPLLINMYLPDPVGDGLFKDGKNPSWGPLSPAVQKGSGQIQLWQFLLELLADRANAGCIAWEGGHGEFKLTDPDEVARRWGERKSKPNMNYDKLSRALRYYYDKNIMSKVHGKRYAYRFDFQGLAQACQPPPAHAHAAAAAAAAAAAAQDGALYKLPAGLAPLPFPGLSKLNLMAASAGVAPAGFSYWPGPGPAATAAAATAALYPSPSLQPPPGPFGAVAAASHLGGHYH
The procedure, abridged:
as §1

For assay [11], the target named is ETV5 (Homo sapiens, UniProt P41161 1-510). The procedure, abridged:
as §1

In assay [12] the target is T8, SPIC (Homo sapiens, UniProt Q8N5J4 1-248).
T8 sequence: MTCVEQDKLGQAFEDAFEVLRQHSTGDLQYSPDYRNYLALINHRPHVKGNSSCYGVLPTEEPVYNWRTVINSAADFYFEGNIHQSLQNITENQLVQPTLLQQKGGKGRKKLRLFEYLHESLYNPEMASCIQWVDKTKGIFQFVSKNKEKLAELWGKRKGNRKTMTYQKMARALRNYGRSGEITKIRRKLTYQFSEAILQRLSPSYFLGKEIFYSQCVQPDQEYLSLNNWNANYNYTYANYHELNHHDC
The procedure, abridged:
as §1

In assay [13] the target is ELF4 (Homo sapiens, UniProt Q99607 1-663). The procedure, abridged:
as §1

For assay [14], the target named is T9, ELK4 (Homo sapiens, UniProt P28324-2 1-405).
T9 sequence: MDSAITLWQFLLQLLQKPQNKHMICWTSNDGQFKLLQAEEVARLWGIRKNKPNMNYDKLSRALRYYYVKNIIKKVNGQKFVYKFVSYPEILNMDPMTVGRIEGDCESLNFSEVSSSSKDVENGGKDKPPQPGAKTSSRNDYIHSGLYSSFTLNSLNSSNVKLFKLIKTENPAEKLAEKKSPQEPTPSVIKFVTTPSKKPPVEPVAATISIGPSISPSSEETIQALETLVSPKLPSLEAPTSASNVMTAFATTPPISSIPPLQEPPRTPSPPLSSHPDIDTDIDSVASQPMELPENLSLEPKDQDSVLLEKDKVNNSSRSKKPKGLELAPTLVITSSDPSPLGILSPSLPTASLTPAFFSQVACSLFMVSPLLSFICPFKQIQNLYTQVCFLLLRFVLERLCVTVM
The procedure, abridged: as §1

Assay [15] addresses T10, ETV2 (Homo sapiens, UniProt O00321 1-342).
T10 sequence: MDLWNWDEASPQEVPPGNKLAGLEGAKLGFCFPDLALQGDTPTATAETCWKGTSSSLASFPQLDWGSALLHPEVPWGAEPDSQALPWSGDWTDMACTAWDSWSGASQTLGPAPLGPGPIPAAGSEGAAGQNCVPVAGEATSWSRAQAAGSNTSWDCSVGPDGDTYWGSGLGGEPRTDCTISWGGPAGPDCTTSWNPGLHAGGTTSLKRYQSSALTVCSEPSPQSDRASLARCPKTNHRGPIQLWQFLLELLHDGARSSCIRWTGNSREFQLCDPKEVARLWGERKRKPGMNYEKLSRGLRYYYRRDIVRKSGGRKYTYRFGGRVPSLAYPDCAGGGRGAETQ
The procedure, abridged: as §1

Assay [16] addresses T11, ELF3 (Homo sapiens, UniProt P78545 1-371).
T11 sequence: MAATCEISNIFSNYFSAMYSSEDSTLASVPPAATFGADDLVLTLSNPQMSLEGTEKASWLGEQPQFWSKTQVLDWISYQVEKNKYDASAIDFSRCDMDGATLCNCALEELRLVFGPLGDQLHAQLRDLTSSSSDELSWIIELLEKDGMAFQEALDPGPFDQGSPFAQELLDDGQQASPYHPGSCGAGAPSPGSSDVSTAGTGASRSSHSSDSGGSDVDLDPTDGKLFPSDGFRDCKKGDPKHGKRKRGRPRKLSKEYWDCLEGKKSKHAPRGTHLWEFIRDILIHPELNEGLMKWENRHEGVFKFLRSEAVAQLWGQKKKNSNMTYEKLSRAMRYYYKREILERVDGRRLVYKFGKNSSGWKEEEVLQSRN
The procedure, abridged:
as §1

Assay [17] addresses CRX (Homo sapiens, UniProt O43186 1-299). The procedure, abridged:
as §1

The target of assay [18] is ETV1 (Homo sapiens, UniProt P50549 1-477). The procedure, abridged: as §1
Chain of ETV1 (P50549 whole entry): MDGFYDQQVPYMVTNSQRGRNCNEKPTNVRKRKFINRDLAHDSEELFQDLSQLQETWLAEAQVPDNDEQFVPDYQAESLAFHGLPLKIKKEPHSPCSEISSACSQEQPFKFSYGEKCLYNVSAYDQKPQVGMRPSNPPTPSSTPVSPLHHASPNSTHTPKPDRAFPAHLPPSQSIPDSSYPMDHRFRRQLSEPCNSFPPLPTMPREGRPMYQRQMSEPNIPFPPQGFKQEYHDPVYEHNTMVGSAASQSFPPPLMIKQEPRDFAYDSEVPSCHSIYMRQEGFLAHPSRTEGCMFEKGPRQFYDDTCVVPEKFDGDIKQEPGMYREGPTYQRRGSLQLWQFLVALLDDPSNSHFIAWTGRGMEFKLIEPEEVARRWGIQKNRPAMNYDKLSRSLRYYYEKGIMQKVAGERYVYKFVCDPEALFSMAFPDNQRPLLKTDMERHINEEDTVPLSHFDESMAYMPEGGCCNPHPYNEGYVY

Chain of ETV5 (P41161 whole entry): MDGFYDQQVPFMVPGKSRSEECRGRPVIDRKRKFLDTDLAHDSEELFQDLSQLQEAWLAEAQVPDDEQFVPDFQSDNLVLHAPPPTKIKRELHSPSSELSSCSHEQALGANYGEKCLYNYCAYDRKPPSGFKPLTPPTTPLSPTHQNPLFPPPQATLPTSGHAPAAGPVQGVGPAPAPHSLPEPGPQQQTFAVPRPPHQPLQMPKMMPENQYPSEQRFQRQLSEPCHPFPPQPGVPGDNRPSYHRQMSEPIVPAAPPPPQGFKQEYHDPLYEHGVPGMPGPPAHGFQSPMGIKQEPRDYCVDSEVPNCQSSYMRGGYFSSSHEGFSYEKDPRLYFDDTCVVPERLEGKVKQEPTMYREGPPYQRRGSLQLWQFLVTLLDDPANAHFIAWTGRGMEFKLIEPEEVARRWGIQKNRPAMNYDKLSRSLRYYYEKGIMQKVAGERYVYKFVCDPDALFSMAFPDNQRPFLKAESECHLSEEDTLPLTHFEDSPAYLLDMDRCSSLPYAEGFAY
Chain of CRX (O43186 whole entry): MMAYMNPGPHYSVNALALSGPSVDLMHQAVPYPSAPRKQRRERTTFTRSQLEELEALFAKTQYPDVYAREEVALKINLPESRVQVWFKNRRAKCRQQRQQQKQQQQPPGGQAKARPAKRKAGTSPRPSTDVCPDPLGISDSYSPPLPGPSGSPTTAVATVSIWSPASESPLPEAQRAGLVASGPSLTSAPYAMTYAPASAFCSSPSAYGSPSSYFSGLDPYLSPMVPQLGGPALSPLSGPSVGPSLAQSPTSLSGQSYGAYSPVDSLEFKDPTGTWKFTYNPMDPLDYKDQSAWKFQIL
Chain of ELF4 (Q99607 whole entry): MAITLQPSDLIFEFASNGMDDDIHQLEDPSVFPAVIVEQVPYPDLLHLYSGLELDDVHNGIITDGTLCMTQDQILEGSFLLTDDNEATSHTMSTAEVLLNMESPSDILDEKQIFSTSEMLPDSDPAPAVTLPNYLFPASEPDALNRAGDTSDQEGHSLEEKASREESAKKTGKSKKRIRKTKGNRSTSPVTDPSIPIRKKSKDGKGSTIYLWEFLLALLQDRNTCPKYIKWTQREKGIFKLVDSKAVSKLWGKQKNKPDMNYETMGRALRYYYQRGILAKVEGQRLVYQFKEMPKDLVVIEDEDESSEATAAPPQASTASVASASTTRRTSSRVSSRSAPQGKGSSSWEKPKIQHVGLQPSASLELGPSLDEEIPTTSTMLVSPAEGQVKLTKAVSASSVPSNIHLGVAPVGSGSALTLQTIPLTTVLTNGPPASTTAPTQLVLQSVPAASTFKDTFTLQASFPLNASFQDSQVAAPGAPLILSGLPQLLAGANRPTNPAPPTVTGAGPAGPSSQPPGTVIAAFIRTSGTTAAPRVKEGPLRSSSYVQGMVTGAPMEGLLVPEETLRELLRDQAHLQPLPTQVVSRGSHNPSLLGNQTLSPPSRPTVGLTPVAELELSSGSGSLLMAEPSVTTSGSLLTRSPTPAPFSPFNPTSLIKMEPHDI

Take TACCCA: the binding signal was 1.01 fold enrichment (6-mer frequency, TF over GST control) in [1]; 1.09 fold enrichment (6-mer frequency, TF over GST control) in assay [2]; 1.12 fold enrichment (6-mer frequency, TF over GST control) in [3]; 1.03 fold enrichment (6-mer frequency, TF over GST control) in [4]; 1.07 fold enrichment (6-mer frequency, TF over GST control) in assay [5]; 1.05 fold enrichment (6-mer frequency, TF over GST control) in [6]. The binding signal in assay [7] is 1.09 fold enrichment (6-mer frequency, TF over GST control); in [8], 1.1 fold enrichment (6-mer frequency, TF over GST control); in assay [9], 1.09 fold enrichment (6-mer frequency, TF over GST control); in assay [10] it was 1.03 fold enrichment (6-mer frequency, TF over GST control); in assay [11], 1.11 fold enrichment (6-mer frequency, TF over GST control); in assay [12], 1.08 fold enrichment (6-mer frequency, TF over GST control). Also, the binding signal was 1.08 fold enrichment (6-mer frequency, TF over GST control) in assay [13]; 1.02 fold enrichment (6-mer frequency, TF over GST control) in [14]; 1.12 fold enrichment (6-mer frequency, TF over GST control) in [15]; 1.18 fold enrichment (6-mer frequency, TF over GST control) in assay [16]; 1.08 fold enrichment (6-mer frequency, TF over GST control) in assay [17]; 1.03 fold enrichment (6-mer frequency, TF over GST control) in assay [18].
